In ChEMBL document CHEMBL3988442, “University of Dundee, Small-Polar-MMV Screening Library” (2021) one finds Percent Effect data, which are given here for 40 compounds.

For this test, the target named is T1, Aspartate--tRNA(Asp/Asn) ligase (Mycobacterium tuberculosis (strain ATCC 25618 / H37Rv)) (UniProt P9WFW3).
T1 sequence (whole entry): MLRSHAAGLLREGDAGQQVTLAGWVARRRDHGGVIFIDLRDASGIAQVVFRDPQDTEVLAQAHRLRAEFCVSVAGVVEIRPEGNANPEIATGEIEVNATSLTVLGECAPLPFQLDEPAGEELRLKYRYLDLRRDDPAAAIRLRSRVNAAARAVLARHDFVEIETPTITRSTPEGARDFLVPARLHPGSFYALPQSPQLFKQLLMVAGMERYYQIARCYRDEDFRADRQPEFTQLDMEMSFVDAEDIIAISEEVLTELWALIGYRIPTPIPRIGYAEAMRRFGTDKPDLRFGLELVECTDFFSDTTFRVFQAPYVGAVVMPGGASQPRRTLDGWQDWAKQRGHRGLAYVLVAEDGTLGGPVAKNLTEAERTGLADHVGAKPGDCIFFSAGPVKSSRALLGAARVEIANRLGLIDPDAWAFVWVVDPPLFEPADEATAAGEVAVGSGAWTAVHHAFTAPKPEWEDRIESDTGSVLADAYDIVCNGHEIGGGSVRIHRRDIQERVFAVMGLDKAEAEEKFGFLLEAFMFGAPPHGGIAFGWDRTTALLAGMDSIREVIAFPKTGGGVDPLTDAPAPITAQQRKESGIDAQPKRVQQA
Briefly: Assay for Asp RNA synthetase-1 from Mycobacterium tuberculosis. Format: functional. On the set-up: scale not given: in the data most compounds retested in dose-response had high values. The conditions noted are these: 30 µM.
For the compound `CO[C@H]1CN(C(=O)c2ccccn2)[C@@H]2CCCO[C@H]12`, the Percent Effect turned out to be 1.27%. For the compound `O=C1NCC2(CCCN(CCc3ccccc3)C2)Oc2ccccc21` (stereo not given), the Percent Effect is -2.1%. To `CN(Cc1nc(N)c2ccccc2n1)C1CCCN(c2cccnn2)C1` (stereo not given) belongs -4.22%. To `CC(=O)c1ccc(N2CCCC(CO)(CCOc3ccccc3)C2)nc1` (stereo not given) belongs -2.11%. To `Cc1cccc(N2CC[C@@H]3CN(C(=O)c4ccco4)CCO[C@@H]3C2)n1` belongs -0.221%.

Turning to `Cc1ccc(F)cc1NC(=O)NCC(C)N1CCOCC1` (stereo not given), the Percent Effect was -1.14%.

Turning to `CC(NCc1c(C(C)C)nn(C)c1N1CCOCC1)C(N)=O` (stereo not given), the Percent Effect is -7.54%. Take `CC(C)c1cc(N2CCC(CCC(=O)NC3CC3)CC2)n2nccc2n1`: the Percent Effect came to 0.32%. With `Cc1nc(C(C)(C)NC(=O)Nc2cccc(C#N)c2)no1`, the Percent Effect is -0.287%. To `CCC(=O)N1CCC(c2nnc(Cn3cncn3)n2C2CC2)CC1` belongs -3.04%. Under `CCN1CCN(c2ccc(CNC(=O)c3ccc(Cl)o3)cn2)CC1` stands -3.07%; under `Cc1cc(CN(C)C(=O)c2cc3c([nH]c2=O)CCCC3=O)no1`, 2.54%. Under `CC(NC(=O)NCCCn1ccnc1)c1ccc2c(c1)CCC(=O)N2` (stereo not given) stands -3.85%; under `CCCn1c(C)cc(C(=O)CN2C(=O)c3ccccc3CS2(=O)=O)c1C`, 0.257%.

Take `Cc1cnccc1N1CCCN(C(=O)CCCc2cn[nH]c2)CC1`: the Percent Effect is -0.632%.

With `CCc1ccc(C(=O)N2CCN(CCS(C)(=O)=O)CC2)o1`, the Percent Effect was -3.52%. To `CCc1nc(C2CCCN2C(=O)c2nccnc2N)no1` (stereo not given) belongs -4.3%. On to `O=C(CCN1CCCC1=O)NCc1cccnc1Oc1ccccc1`, for which the Percent Effect was -8.91%. Under `CCN(c1ccc(C(=O)NCCCN2CCOCC2)cc1)S(=O)(=O)CC` stands 4.46%.

In the case of `Cc1ccc(CC(=O)N2CCOC(c3nc(C)n[nH]3)C2)cn1` (stereo not given), the Percent Effect came to 1.92%. Turning to `Cc1nc(C2CCCN(C(=O)c3cccc4c3OCO4)C2)no1` (stereo not given), the Percent Effect is 5.25%. Under `OC(CN(Cc1ccccc1)Cc1ccncc1)c1cccs1` (stereo not given) stands -1.23%; under `Cc1noc(C)c1C(=O)NCC(O)c1ccc(F)cc1F` (stereo not given), -2.01%. Under `CC(C)Oc1cccc(C(O)CNC(=O)CCc2ccncc2)c1` (stereo not given) stands -1.28%.

On to `COc1cc(C)sc1C(=O)N1CC(c2cccnc2)C1`, for which the Percent Effect turned out to be 3.09%.

As for `COc1ccc(-c2cc(C3CCCCCN3S(=O)(=O)N(C)C)on2)cc1` (stereo not given), the Percent Effect is -5.4%. Under `CCc1ncncc1C(=O)N1CCCN(Cc2ccc(C)cc2)CC1` stands 7.33%; under `COCCN1C[C@@H]2CN(c3ncccn3)C[C@@H]2C1=O`, 0.324%; under `Cc1cc(C)n2cc(CN3CCCC3Cn3nc(C)nc3C)nc2n1` (stereo not given), -2.84%.

On to `Cn1c(Cn2ccnc2)nnc1C1CCN(C(=O)C2(C)CC2)CC1`, for which the Percent Effect was -0.661%. On to `O=C(c1cc(F)ccc1F)C1CCN(C(=O)c2ccccn2)CC1`, for which the Percent Effect was -3.52%. Under `O=C(C1=CCCC1)N1CCO[C@H]2[C@@H](OCC3CC3)CC[C@@H]21` stands 2.53%; under `CC(C)n1ccnc1CN1CCCN(C(=O)CC2C=CCC2)CC1` (stereo not given), 1.91%.

With `COC(=O)c1cccn1C1CCN(C(=O)c2cc(F)ccc2F)CC1`, the Percent Effect is 1.88%. To `c1ccc(-c2nc(CNC3CCc4ncnn4C3)co2)cc1` (stereo not given) belongs -3.79%; to `O=C1OC2(CCN(C3CCCOC3)CC2)CN1CCc1ccccc1` (stereo not given), 1.52%. For `Cn1ccnc1CN1CCN(Cc2cc(C#N)ccc2F)CC1`, the Percent Effect is -5.71%. Turning to `CN(C)C(CNS(=O)(=O)c1ccc(F)cc1F)c1cccn1C` (stereo not given), the Percent Effect came to 0.719%. Consider `Cc1cc(C)n(C2CCCN(C(=O)c3cc(C4CC4)on3)C2)n1` (stereo not given), for which the Percent Effect was -7.81%.

Regarding `CNc1nc2c(s1)C(=O)CN(C(=O)NCc1ccccc1)C2`, the Percent Effect amounted to 1.63%.
